The record followed here is PubChem BioAssay (NCATS).

Experiment [1] concerns the target Estrogen receptor (Homo sapiens) (UniProt P03372). In words: qHTS assay for small molecule antagonists of estrogen receptor alpha signaling (AID 588513; active = well fitted curve in the direction sought with a large enough effect in the signal ratio, with a control signal flat, not every such curve was filed as active; inconclusive = small, poorly fitted or top-dose-only effect, or effect the other way, or a change in a side signal; inactive = no such curve, though single readings can be large or run the other way; the % refers to the signal ratio; also: potency is read from the fitted curve at half-maximal effect). A digest of the protocol:
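ER-alpha-UAS-bla GripTite HEK 293 cells in medium with 2% charcoal/dextran-treated FBS were preincubated 4 h at 37 C, dosed with compound (1:2 titration), stimulated with 0.5nM 17-beta-estradiol for 18 h, then read by CCF4 beta-lactamase fluorescence.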
(In general: Quantitative high-throughput screening tests each substance at several concentrations.)

The target is the same in experiment [2]. In words: qHTS assay for small molecule agonists of estrogen receptor alpha signaling (AID 588514). Also: nearly all actives have a fitted effect of over 70% in size. Also: potency is read from the fitted curve at half-maximal effect.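 As to activation: 0% = vehicle only and 100% = reference agonist.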 In short, it runs like this:
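Cells were plated at 5000/well, incubated 4 hrs at 37 C, dosed with compound titration series, incubated 18 hrs at 37 C, loaded with CCF4 dye for 2 hrs at RT, then fluorescence was read.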

Experiment [3] deals with Peroxisome proliferator-activated receptor delta (Homo sapiens) (UniProt Q03181). Briefly: qHTS assay for small molecule agonists of peroxisome proliferator-activated receptor delta signaling (AID 588534).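 Also: 0% = DMSO basal wells and 100% = positive control agonist at 10 µM.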 In short, it runs like this:
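Fluorescence from CCF4 substrate cleavage by beta-lactamase reporter, read 2 hrs at RT, measured agonist activity. Compounds were tested with 18 hrs exposure at 37 C. Concentration-response data fitted to Hill equation.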

Experiment [4] concerns the target Peroxisome proliferator-activated receptor gamma (Homo sapiens) (UniProt P37231). Briefly: qHTS assay for small molecule agonists of peroxisome proliferator-activated receptor gamma signaling (AID 588536; active = well fitted curve in the direction sought with a large enough effect in the signal ratio, with a control signal flat, not every such curve was filed as active; inconclusive = small, poorly fitted or top-dose-only effect, or effect the other way, or a change in a side signal; inactive = no such curve, though single readings can be large or run the other way; the % refers to the signal ratio;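 also: 0% = DMSO basal wells and 100% = rosiglitazone at 2 µM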). A digest of the protocol:
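Ratiometric blue/green fluorescence (405 nm excitation; 460 and 530 nm emission) from CCF4-loaded HEK293 reporter cells serves as signal. Exposure to test compounds lasts 16 h at 37 C in medium containing 1% charcoal/dextran-treated serum.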

Experiment [5] has the same target. In words: qHTS assay for small molecule antagonists of peroxisome proliferator-activated receptor gamma signaling (AID 588537; active = well fitted inhibition curve with a large enough effect in the signal ratio, with a control signal flat, not every such curve was filed as active; inconclusive = small, poorly fitted or top-dose-only effect, or effect the other way, or a change in a side signal; the % refers to the signal ratio;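 also: reporter cells co-stimulated with 50 nM rosiglitazone agonist during compound treatment; % of control where 0% means no effect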). A digest of the protocol:
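We seeded GeneBLAzer HEK293 reporter cells at 3000 per well, allowed 6-6.5 h attachment at 37 C, then co-treated with test compound titrations and 50 nM rosiglitazone overnight (16 h). Inhibition was quantified from 460/530 nm emission ratios.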

Experiment [6] concerns the target Vitamin D3 receptor (Homo sapiens) (UniProt P11473). In words: qHTS assay for small molecule antagonists of vitamin D receptor signaling (AID 588541).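 Also: receptor activated by calcitriol during compound treatment; series mostly up to about 77 µM; % is scaled to controls: 0 for no effect and ±100 for the full control effect.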 In short, it runs like this: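 VDR-UAS-bla HEK293T cells (2000/well, 2% charcoal-stripped FBS) were treated with titrated compounds plus 1-alpha,25-dihydroxyvitamin D3 (50 nM or 3 nM final) for 16 h at 37 C. CCF4 beta-lactamase fluorescence was read; Hill fits gave IC50.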

The nature of experiment [7]: qHTS assay for small molecule agonists of retinoid X receptor alpha signaling (AID 588544).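 As to activation: 0% = DMSO basal wells and 100% = reference agonist.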 The following applies: HEK293T RXRa-UAS-bla, beta-lactamase reporter, 18 h; 530 nm emission.
In experiment [8] the target is Retinoic acid receptor RXR-alpha (Homo sapiens) (UniProt P19793). Described as above.
Sequence of Retinoic acid receptor RXR-alpha (Homo sapiens) (P19793 whole entry, looked up): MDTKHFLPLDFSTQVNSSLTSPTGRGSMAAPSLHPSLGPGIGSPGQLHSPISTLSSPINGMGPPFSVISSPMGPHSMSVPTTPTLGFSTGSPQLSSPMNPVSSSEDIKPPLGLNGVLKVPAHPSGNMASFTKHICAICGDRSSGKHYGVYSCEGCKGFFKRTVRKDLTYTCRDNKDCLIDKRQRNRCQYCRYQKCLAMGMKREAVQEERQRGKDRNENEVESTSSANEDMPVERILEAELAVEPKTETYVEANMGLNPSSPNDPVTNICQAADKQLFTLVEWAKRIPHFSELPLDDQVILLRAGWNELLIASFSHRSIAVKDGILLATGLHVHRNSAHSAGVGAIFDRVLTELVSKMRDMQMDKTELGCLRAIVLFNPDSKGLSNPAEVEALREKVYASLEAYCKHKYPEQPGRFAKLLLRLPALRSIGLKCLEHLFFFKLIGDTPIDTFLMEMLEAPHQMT
In experiment [9] the target is Thyroid hormone receptor beta (Homo sapiens) (UniProt P10828). Briefly: qHTS assay for small molecule agonists of thyroid hormone receptor beta signaling (AID 588545).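 Also: 0% = DMSO only and 100% = 10 nM T3.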 A digest of the protocol: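 TR-UAS-bla GripTite HEK 293 cells (2500/well, medium with 2% charcoal/dextran FBS) were treated in agonist mode for 18 h at 37 C, titrated. Beta-lactamase was read by CCF4 ratio after 2 h; normalized to 10 nM T3 (100%) and DMSO, Hill-fitted for EC50 and efficacy.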
Sequence of Thyroid hormone receptor beta (Homo sapiens) (P10828 whole entry, looked up): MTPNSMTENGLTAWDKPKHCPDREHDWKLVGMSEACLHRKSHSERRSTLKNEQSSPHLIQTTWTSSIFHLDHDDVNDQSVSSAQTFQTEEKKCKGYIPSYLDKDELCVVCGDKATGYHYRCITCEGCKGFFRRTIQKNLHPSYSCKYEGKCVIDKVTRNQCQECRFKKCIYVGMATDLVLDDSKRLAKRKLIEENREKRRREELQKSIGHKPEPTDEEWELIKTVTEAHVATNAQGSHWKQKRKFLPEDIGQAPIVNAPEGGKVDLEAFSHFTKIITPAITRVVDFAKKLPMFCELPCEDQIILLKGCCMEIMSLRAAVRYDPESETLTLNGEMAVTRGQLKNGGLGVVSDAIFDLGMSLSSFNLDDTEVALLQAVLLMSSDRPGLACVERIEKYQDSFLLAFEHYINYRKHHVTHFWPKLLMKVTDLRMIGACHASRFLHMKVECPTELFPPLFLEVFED

Experiment [10] in a line: qHTS assay for small molecule antagonists of retinoid X receptor alpha signaling (AID 588546; active = well fitted inhibition curve with a large enough effect in the signal ratio, with a control signal flat, not every such curve was filed as active; inconclusive = small, poorly fitted or top-dose-only effect, or effect the other way, or a change in a side signal; inactive = no such curve, though single readings can be large or run the other way; the % refers to the signal ratio;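 also: cells stimulated with 9-cis-retinoic acid as agonist; % is scaled to controls: 0 for no effect and ±100 for the full control effect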). The following applies: HEK293T RXRa-UAS-bla, beta-lactamase ratio, antagonist mode; measured here: W530 green channel, cytotoxicity proxy. In short, it runs like this: (§1)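 Beta-lactamase reporter inhibition, read as CCF4 fluorescence ratio (ex 405, em 460/530 nm) after 2 h at RT. HEK293T UAS-bla cells, 2500/well, were stimulated with 9-cis-RA at 500 or 100 nM final alongside test compound for 18 h at 37 C.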

The target in experiment [11] is Retinoic acid receptor RXR-alpha (Homo sapiens) (UniProt P19793). The experiment is described as above. The conditions noted are these: HEK293T RXRa-UAS-bla, beta-lactamase ratio, antagonist mode. A digest of the protocol:
as §1

Experiment [12] deals with Thyroid hormone receptor beta (Homo sapiens) (UniProt P10828). In words: qHTS assay for small molecule antagonists of thyroid hormone receptor beta signaling (AID 588547; active = well fitted inhibition curve with a large enough effect in the signal ratio, with a control signal flat, not every such curve was filed as active; inconclusive = small, poorly fitted or top-dose-only effect, or effect the other way, or a change in a side signal; the % refers to the signal ratio;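 also: cells stimulated with 0.4 nM T3 agonist during compound exposure; series mostly up to about 77 µM; % is scaled to controls: 0 for no effect and ±100 for the full control effect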). The following applies: TR-UAS-bla HEK293, beta-lactamase ratio, antagonist mode, 18 h. A digest of the protocol:
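TR-UAS-bla GripTite HEK293 cells in 2% charcoal/dextran FBS medium were preincubated 4 h at 37 C, given compound (0.59 nM to 92 uM) plus 0.4 nM T3 (final) for 18 h, then CCF4 for 2 h at RT; Hill fit gave IC50.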

The nature of experiment [13]: qHTS assay for environmental chemicals that activate the Aryl hydrocarbon Receptor (AhR) signaling pathway (AID 651777; active = well fitted curve in the direction sought with a large enough effect; inconclusive = small, poorly fitted or top-dose-only effect, or another doubt; inactive = no such curve, though single readings can be large; an effect the other way counts as inactive or inconclusive; also: % of control where 0% means no effect; nearly all actives have a fitted effect of over 15% in size). The following applies: 1A2-DRE human hepatoma cells, luciferase, 24 h; activation: stronger effect = higher value. In short, it runs like this: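 Luminescence (One-Glo, 30 min, room temperature) reports AhR-driven luciferase in stably transfected human hepatoma cells bearing DRE and CYP1A2 promoter. Cells (1,200/well) were treated with compound for 24 hr at 37 C in qHTS format.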

The target of experiment [14] is Peroxisome proliferator-activated receptor alpha (Homo sapiens) (UniProt Q07869). Briefly: qHTS assay for small molecule agonists of the peroxisome proliferator-activated receptor alpha (PPARalpha) signaling pathway (AID 651778; active = well fitted curve in the direction sought with a large enough effect; inconclusive = small, poorly fitted or top-dose-only effect, or another doubt; inactive = no such curve, though single readings can be large; an effect the other way counts as inactive or inconclusive; also: % of control where 0% means no effect). The conditions noted are these: PathHunter PPARalpha complementation, chemiluminescence, 6 h; max response: stronger effect = higher value. A digest of the protocol:
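Cells plated at 2,000/well and held overnight at 37 C, 5% CO2, then compound added by pin tool for 6 hr; after PathHunter detection reagent and 60 min at room temperature, chemiluminescence from enzyme complementation was read.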

Experiment [15] is described as follows: qHTS assay for small molecule agonists of the antioxidant response element (ARE) signaling pathway measured by Nrf2-dependant transcriptional activity (AID 720636; active = well fitted curve in the direction sought with a large enough effect in the repeat runs; inconclusive = weak or mixed curves; inactive = no such curve, though single readings can be large; an effect the other way counts as inactive or inconclusive; also: potency is read from the fitted curve at half-maximal effect; as to activation: % of control where 0% means no effect). In short, it runs like this:
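Nrf2-dependent transcription read as ONE-Glo luciferase signal from ARE-luc HepG2 reporter cells after 16 hr compound treatment at 37 C, 5% CO2, in assay medium with 1% dialyzed FBS.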

Experiment [16] is described as follows: qHTS assay for small molecule agonists of the antioxidant response element (ARE) signaling pathway measured by Nrf2-dependant transcriptional activity - cell viability counter screen (AID 720653; active = well fitted curve in the direction sought with a large enough effect in the repeat runs; inconclusive = weak or mixed curves; inactive = no such curve, though single readings can be large; an effect the other way counts as inactive or inconclusive; also: % is scaled to controls: 0 for no effect and ±100 for the full control effect). The following applies: ARE-bla HepG2 viability, CellTiter-Glo ATP luminescence, 16 h; max response: stronger effect = lower value. In short, it runs like this: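 ARE-bla HepG2 cells (2,000/well) rested 5 hrs at 37C/5% CO2, then exposed to compounds in DMSO for 16 hrs. Viability was read in the same wells as intracellular ATP by luminescence, 30 min at room temperature after reagent addition.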

Experiment [17] is described as follows: qHTS assay for cell viability of HEK293 cells (AID 743288; active = well fitted curve in the direction sought with a large enough effect; inconclusive = small, poorly fitted or top-dose-only effect, or another doubt; inactive = no such curve, though single readings can be large; an effect the other way counts as inactive or inconclusive; also: nearly all actives have a fitted effect of over 50% in size; also: potency is read from the fitted curve at half-maximal effect). The conditions noted are these: ATP luminescence (CellTiter-Glo), 18 h; max response: stronger effect = lower value. In short, it runs like this: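 Parental HEK293 cells were seeded at 2,000 cells/well, rested at least 5 h at 37 C, then exposed to compounds in DMSO for 18 h at 37 C. Viability was read as ATP-dependent luciferase luminescence after 30 min at room temperature.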

The nature of experiment [18]: qHTS assay for cell viability of the p53RE-bla HCT-116 cell line (AID 743292; active = well fitted curve in the direction sought with a large enough effect; inconclusive = small, poorly fitted or top-dose-only effect, or another doubt; inactive = no such curve, though single readings can be large; an effect the other way counts as inactive or inconclusive; also: nearly all actives have a fitted effect of over 55% in size; also: potency is read from the fitted curve at half-maximal effect). A digest of the protocol:
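ATP-based luminescent viability (CellTiter-Glo, 30 min RT) after 16 h compound treatment at 37 C of p53RE-bla HCT-116 cells, seeded at 4,000 cells/well and rested 5 h before dosing.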

Experiment [19] has as its target Glucocorticoid receptor (Homo sapiens) (UniProt P04150). In words: qHTS assay for small molecule antagonists of glucocorticoid receptor signaling (AID 588533; active = well fitted inhibition curve with a large enough effect in the signal ratio, with a control signal flat, not every such curve was filed as active; inconclusive = small, poorly fitted or top-dose-only effect, or effect the other way, or a change in a side signal; the % refers to the signal ratio). In short, it runs like this:
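Antagonist-mode qHTS: compound titrations added to GRE-bla HeLa cells, then dexamethasone 2 nM final; 18 h, 37 C. CCF4 FRET fluorescence normalized to dexamethasone and DMSO; IC50 from Hill fit.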

Experiment [20] in a line: qHTS assay for small molecule activators of the p53 signaling pathway (AID 651743; active = well fitted activation curve with a large enough effect in the signal ratio, not every such curve was filed as active; inconclusive = small, poorly fitted or top-dose-only effect, or a change in a side signal; the % refers to the signal ratio; also: series mostly up to about 92 µM; % of control where 0% means no effect). The conditions noted are these: HCT-116 p53RE-bla, beta-lactamase FRET ratio, 16 h; activation: stronger effect = higher value. In short, it runs like this:
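Cell-based beta-lactamase reporter (p53 response elements, HCT-116 background). After a 5-hour preincubation, cells received compound for 16 hours at 37 C; substrate development ran 2 hours at room temperature.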

The source made the active and inactive calls. Unless noted, calls follow the shape of the full dose curve.

Sequence of Peroxisome proliferator-activated receptor delta (Homo sapiens) (Q03181 whole entry, looked up): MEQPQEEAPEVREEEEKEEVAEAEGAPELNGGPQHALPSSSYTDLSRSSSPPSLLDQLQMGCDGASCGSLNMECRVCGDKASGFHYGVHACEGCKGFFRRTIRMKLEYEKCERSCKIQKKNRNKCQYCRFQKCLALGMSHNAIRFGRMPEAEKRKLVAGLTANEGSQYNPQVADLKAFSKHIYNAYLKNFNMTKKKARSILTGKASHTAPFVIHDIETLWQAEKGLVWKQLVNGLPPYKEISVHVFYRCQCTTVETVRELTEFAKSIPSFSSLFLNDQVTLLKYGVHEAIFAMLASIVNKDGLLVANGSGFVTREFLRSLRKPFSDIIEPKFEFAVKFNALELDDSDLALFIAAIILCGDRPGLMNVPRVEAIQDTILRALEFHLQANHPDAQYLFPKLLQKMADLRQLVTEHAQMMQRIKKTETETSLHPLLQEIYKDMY
Sequence of Estrogen receptor (Homo sapiens) (P03372 whole entry, looked up): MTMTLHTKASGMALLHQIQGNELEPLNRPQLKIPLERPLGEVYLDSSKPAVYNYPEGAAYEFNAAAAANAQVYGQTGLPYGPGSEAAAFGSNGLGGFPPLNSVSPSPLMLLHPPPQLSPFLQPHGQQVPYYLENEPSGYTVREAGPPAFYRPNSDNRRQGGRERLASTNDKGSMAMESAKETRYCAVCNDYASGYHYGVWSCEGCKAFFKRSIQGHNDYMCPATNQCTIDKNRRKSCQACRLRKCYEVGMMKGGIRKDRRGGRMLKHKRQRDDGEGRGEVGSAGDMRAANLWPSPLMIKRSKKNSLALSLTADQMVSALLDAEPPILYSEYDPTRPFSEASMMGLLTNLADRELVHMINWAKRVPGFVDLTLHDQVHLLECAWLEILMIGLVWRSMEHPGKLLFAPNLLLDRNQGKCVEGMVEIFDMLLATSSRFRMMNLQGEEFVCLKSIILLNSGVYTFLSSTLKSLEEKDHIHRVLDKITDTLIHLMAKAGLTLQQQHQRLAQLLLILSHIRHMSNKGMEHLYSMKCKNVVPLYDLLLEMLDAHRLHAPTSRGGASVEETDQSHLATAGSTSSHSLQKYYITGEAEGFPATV
Sequence of Peroxisome proliferator-activated receptor gamma (Homo sapiens) (P37231 whole entry, looked up): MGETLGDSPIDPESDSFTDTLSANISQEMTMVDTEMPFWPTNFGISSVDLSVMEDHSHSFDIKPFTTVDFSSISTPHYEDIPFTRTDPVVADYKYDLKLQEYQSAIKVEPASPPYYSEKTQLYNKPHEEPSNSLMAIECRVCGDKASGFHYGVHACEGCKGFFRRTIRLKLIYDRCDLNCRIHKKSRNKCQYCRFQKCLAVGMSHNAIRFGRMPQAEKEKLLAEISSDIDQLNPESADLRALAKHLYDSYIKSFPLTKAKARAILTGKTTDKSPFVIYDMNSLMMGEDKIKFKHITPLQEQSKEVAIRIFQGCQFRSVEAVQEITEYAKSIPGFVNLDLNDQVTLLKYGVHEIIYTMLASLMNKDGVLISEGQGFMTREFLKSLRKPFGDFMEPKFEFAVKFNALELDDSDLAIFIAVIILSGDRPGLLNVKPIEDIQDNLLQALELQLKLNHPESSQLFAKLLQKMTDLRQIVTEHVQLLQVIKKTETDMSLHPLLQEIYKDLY
Sequence of Vitamin D3 receptor (Homo sapiens) (P11473 whole entry, looked up): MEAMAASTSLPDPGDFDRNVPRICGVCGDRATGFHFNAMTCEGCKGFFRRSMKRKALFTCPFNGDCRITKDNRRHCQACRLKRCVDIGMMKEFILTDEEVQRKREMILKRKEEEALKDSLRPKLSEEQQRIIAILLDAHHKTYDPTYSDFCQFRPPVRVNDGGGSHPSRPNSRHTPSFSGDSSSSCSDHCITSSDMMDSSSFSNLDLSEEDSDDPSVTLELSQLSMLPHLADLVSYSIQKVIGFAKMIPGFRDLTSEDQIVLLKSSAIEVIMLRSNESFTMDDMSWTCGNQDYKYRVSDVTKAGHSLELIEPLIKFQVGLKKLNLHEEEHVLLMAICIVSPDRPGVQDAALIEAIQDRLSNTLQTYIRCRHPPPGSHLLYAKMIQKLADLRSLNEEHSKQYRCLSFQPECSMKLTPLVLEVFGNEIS
Sequence of Peroxisome proliferator-activated receptor alpha (Homo sapiens) (Q07869 whole entry, looked up): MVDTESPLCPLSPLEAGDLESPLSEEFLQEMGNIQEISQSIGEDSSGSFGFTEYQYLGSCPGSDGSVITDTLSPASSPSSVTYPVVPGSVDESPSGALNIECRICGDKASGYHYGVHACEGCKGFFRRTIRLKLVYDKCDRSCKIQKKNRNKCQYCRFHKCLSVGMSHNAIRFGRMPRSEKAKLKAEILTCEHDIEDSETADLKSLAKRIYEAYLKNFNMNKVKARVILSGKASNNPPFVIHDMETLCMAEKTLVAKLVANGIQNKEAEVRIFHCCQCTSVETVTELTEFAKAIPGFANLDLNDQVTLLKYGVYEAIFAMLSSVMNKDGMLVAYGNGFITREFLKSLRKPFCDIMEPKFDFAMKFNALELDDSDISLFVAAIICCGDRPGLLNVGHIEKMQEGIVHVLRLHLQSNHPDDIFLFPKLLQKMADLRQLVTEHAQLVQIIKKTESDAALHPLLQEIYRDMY
Sequence of Glucocorticoid receptor (Homo sapiens) (P04150 whole entry, looked up): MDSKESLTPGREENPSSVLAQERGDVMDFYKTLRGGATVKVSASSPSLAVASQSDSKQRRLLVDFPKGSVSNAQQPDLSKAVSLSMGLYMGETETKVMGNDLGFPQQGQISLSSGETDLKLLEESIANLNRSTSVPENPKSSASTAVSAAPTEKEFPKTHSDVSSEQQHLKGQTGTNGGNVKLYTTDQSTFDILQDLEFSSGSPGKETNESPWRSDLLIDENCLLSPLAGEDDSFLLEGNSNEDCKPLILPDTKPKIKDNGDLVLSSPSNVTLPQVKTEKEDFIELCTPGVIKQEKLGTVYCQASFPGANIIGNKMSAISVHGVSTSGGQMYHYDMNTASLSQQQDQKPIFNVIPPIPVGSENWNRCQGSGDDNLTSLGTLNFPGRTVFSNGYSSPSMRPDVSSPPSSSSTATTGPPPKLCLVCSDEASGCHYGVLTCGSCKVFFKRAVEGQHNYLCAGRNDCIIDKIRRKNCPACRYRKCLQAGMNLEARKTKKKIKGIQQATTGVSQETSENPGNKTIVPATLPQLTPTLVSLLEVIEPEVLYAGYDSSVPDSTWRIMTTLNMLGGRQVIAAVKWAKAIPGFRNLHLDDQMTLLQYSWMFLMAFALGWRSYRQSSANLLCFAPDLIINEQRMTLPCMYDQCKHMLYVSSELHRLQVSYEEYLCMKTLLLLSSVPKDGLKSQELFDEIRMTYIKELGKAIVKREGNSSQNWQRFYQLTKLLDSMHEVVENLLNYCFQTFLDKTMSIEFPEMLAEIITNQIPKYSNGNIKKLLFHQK

With `CCNC(=O)NC(=O)/C(C#N)=N/OC`, the Potency entry in experiment [1], in experiment [2], in [4], in experiment [5], in [6] and in experiment [8] was “inactive” throughout. For the same molecule, the Potency entry in experiment [9], in [15] and in [18] was “inactive” each time. The call in [3] was inactive. The max response is 5.29% in experiment [7]; -2.66% in experiment [10]; 12.8% (inactive) in experiment [11]; 0.388% (inactive) in experiment [14]; -0.764% (inactive) in experiment [16]; -16.3% (inactive) in experiment [17]. Besides, in experiment [12], the activity change % (negative = inhibition) was 5.55% (inactive). For the same molecule, the activation in [13] was 0.625% (inactive).

With `CCNc1nc(NCC)nc(SC)n1`, the Potency result in [1], in [2], in experiment [19], in experiment [4], in [6] and in [8] was “inactive” each time. Besides, the Potency entry in [9] and in [18] was “inactive” in each case. The max response was -4.09% in experiment [7]; -14% in experiment [10]; 0.186% (inactive) in experiment [14]; 8.18% (inactive) in experiment [16]; -5.22% (inactive) in experiment [17]. Also, in experiment [12], the activity change % (negative = inhibition) is -6.04% (inactive). For the same molecule, the activation in experiment [20] is -3.86% (inactive).

For the molecule `COc1nc(C)nc(NC(=O)NS(=O)(=O)c2ccccc2Cl)n1`, the Potency result in experiment [1], in experiment [2], in experiment [19], in [4], in experiment [5] and in experiment [6] was “inactive” throughout. Further, the Potency entry in experiment [8], in experiment [9], in experiment [15] and in [18] was “inactive” throughout. For the same molecule, the max response is -7.69% in experiment [7]; -9.33% in experiment [10]; -1.72% (inactive) in [11]; -1.56% (inactive) in experiment [14]; -0.816% (inactive) in [16]; -13% (inactive) in experiment [17]. For the same molecule, the activation was -1.02% (inactive) in experiment [20] and 1.34% (inactive) in experiment [13].

On to `Cc1c(COC(=O)C2C(/C=C(\Cl)C(F)(F)F)C2(C)C)cccc1-c1ccccc1` (configuration not stated), for which the Potency entry in experiment [1], in experiment [2], in experiment [4], in experiment [5], in experiment [6] and in experiment [9] was “inactive” in each case. For the same molecule, in [15], the Potency result is “inactive”. Besides, the molecule was classed as inactive in experiment [3]. Also, the max response in experiment [10] was 1.28%; in experiment [14], -0.35% (inactive); in [16], -14.6% (inactive); in experiment [17] it was -17.7% (inactive). In addition, the activation was 2.17% (inactive) in [20] and -0.984% (inactive) in [13].

`O=Nc1ccc(Nc2ccccc2)cc1`: the Potency in [1] is 12.6 µM [inconclusive] (active); in experiment [2] it was 5.01 µM (active); in [15] it was 21.7 µM (active). Moreover, the call in experiment [3] was inactive. In [5], the Potency entry is “inactive”. Moreover, the activation in [13] was 6.01% (inactive).

Regarding `CCC[CH2][Sn]([CH2]CCC)[CH2]CCC`, the Potency in experiment [1] was 15.8 µM [inhibitor] (active); in [17], 28.2 µM (active); in [18], 28.2 µM (active). Further, the Potency result in experiment [2] is “inactive”. The activation in experiment [13] was -0.508% (inactive). The max response in [14] was 1.41% (inactive).
